Only some compounds are listed: those with a hit (about 21% of all), similar ones and a draw of the others.
Shiga inhibitor = A qHTS for Small Molecule Inhibitors of Shiga Toxin | actives 9.2% (n = 290,000) | Vero cells, Shiga toxin protein synthesis inhibition reporter | inhibition, % at 38.7 µM; in the data active = inhibition mostly above about 28%, no sharp cut-off; inactive = mostly below about 43%
CHX counter = Cycloheximide Counterscreen for Small Molecule Inhibitors of Shiga Toxin. cell reporter, cycloheximide protein synthesis inhibition counterscreen. AID 2314, 2010. actives 12% (n = 300,000). max response, %; in the data active = max response mostly above about 13%, no sharp cut-off; inactive = mostly below about 14%; note: read at 38.3 µM for the half of the compounds with a filed dose
HCV inh = qHTS Assay for Inhibitors of Hepatitis C Virus (HCV) | Huh7.5.1 HCVcc-Cre infection, luciferase reporter, 44 h | Potency, µM (doses to about 41.8 µM), hits mostly inhibitors | actives 3.4% (n = 340,000)
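Infectious HCVcc-Cre (~0.5 moi) was added to cells just after compound, with cells seeded 4 h earlier at 1,000 per well. Luciferase activity after 44 h culture reported infection; substrate was incubated 15 min at room temperature before reading.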
Pf growth 96h = Primary qHTS for delayed death inhibitors of the malarial parasite plastid, 96 hour incubation; P. falciparum luciferase reporter growth, 96 h; Potency, µM (highest dose often 28.7 µM), most hits filed as inhibitors; actives 6.9% (n = 320,000); AID 504834, 2011
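Readout is luminescence from an integrated firefly luciferase in P. falciparum. Red cells, 2% hematocrit and 0.05% parasitemia final, were cultured with compound through two parasite generations (96 hours) at 37 C, 5% CO2.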
HCMV inh = qHTS Assay for inhibitors of the human cytomegalovirus (HCMV); HFF cells, HCMV-luciferase reporter, 72 h; hits give low values; actives 4.5% (n = 410,000); activity change, negative = inhibition, % at 57.5 µM; in the data active = activity change below about -60%; inconclusive = no clear call, values can overlap the other calls; inactive = above about -39%
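Luciferase read-out from HCMV-luciferase-infected HFFs (MOI 1 PFU/cell) 72 h post infection at 37C; compounds added after 16 h cell attachment; activity normalized between buffer-only basal and Salinomycin (10uM) inhibitor controls.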
Pf growth 48h = Primary qHTS for delayed death inhibitors of the malarial parasite plastid, 48 hour incubation; P. falciparum luciferase growth in erythrocytes, 48 h; Potency, µM (highest dose often 28.7 µM), hits mostly inhibitors; actives 5.9% (n = 310,000)
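Parasite viability was followed by luminescence of a genomically integrated firefly luciferase. Cultures held 0.1% parasitemia at 2% hematocrit (final), incubated under 5% CO2 at 37 C.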
Large screens that a line does not name were inactive. Unless noted, calls come from the whole dose curve; as a rule, active = well fitted inhibition curve with a large enough effect; inconclusive = small, poorly fitted or top-dose-only effect, or another doubt; inactive = no such curve, though single readings can be large or run the other way.

COc1ccc(/C=N/NC(=O)c2cccnc2)cc1O	CHX counter 18.9 (no result: Shiga inhibitor)
NC(N)=N/N=C/c1ccc(Br)cc1	Pf growth 48h 12µM
CC1CCN(C(=O)COc2ccc3ccccc3c2Br)CC1	none (no result: Shiga inhibitor, CHX counter, HCV inh, Pf growth 96h, Pf growth 48h)
O=C(NCCOc1ccccc1)c1cc([N+](=O)[O-])ccc1N1CCOCC1	HCV inh inconclusive, Pf growth 96h inconclusive, Pf growth 48h inconclusive (no result: Shiga inhibitor, CHX counter)
O=C(NC1CCCc2ccccc21)C1CCC(CNS(=O)(=O)c2cccc3nsnc23)CC1 (centres undefined)	Pf growth 96h 3.7µM (no result: Pf growth 48h)
Cc1ccc(N(CC(=O)Nc2cccc(Cl)c2)S(=O)(=O)c2cccs2)cc1	none (no result: Shiga inhibitor, CHX counter, HCV inh, Pf growth 96h, Pf growth 48h)
Cc1cc(C)cc(NC(=O)CCn2cnc3ccccc3c2=O)c1	none (no result: Shiga inhibitor, CHX counter, HCV inh, Pf growth 96h, Pf growth 48h)
Fc1ccc2nc(-c3ccc(CN4CCC5(CC4)CNc4ccccc45)cc3)c(-c3ccccc3)nc2c1	none (no result: Shiga inhibitor, CHX counter, HCV inh, Pf growth 96h, Pf growth 48h)
CN(C)C(=O)Cn1cnc2c(cnn2-c2ccc(F)cc2)c1=O	none
O=[N+]([O-])c1ccc(NS(=O)(=O)c2cccc3cccnc23)cc1	Pf growth 96h 12µM (no result: Shiga inhibitor)
COc1ccc(NC(=O)CC2C(=O)N(c3ccc(OC)cc3)C(=O)N2CCC2=CCCCC2)cc1 (centres undefined)	none (no result: Shiga inhibitor, CHX counter, HCV inh, Pf growth 96h, Pf growth 48h)
O=C(c1ccc2c(=O)n(-c3ccccc3)c(=S)[nH]c2c1)N1CCCCC1	HCV inh inconclusive, HCMV inh -92.4
Cc1ccc(C)c(NC(=O)CN(C)S(=O)(=O)c2ccc3c(c2)CCC(=O)N3)c1	none (no result: Shiga inhibitor, CHX counter, HCV inh, Pf growth 96h, Pf growth 48h)
c1csc(-c2nc3ccccc3s2)c1	Shiga inhibitor 96, CHX counter 56
COc1ccc(C(=O)CN2C(=O)c3ccccc3C2=O)c(OC)c1	CHX counter 14.9
Cc1c(Cl)cccc1NC(=S)N(CCCN1CCOCC1)Cc1cccs1	Pf growth 48h inconclusive
CN(C)S(=O)(=O)c1cccc(NC(=O)COC(=O)/C=C/c2ccco2)c1	none
COc1cccc(OC)c1OCCCCN1CCC(Cc2ccccc2)CC1	HCV inh 11µM, Pf growth 48h inconclusive
CCOc1cc(-c2nc(-c3ccc(Br)cc3)no2)cc(OCC)c1OCC	none (no result: Shiga inhibitor, CHX counter, HCV inh, Pf growth 96h, Pf growth 48h)
CC(=O)c1ccc(N2CCN(c3ccnc4cc(Cl)ccc34)CC2)cc1	HCV inh inconclusive, Pf growth 96h 6.6µM, HCMV inh inconclusive, Pf growth 48h 10µM
O=C(C1CCN(S(=O)(=O)c2ccc(Cl)cc2)CC1)N1CCCC1	Pf growth 48h inconclusive
Cc1ccc(C)c(NC(=O)/C(C#N)=C/c2cn(CC(=O)NCc3ccco3)c3ccccc23)c1	HCV inh inconclusive, Pf growth 96h 15µM, HCMV inh -100
CCOc1ccc(S(=O)(=O)Nc2cccc(-c3ccc(N4CCCCCC4)nn3)c2)cc1	Shiga inhibitor 41, CHX counter 25
O=C(Cc1ccccc1[N+](=O)[O-])N1CCN(c2ccccc2F)CC1	CHX counter 12
COc1ccc(CN2CCN(Cc3nc4ccccc4s3)CC2CCO)c(C)c1C (centres undefined)	HCV inh 6.31µM, Pf growth 48h inconclusive
O=C1NCCN(Cc2ccc(Cl)c(F)c2)C1CC(=O)N1CCCCO1 (centres undefined)	Pf growth 48h inconclusive
COc1ccc(OC)c(NC(=O)c2cc3c(=O)n4ccccc4nc3n2C)c1	HCV inh inconclusive, Pf growth 96h inconclusive
CC(=O)Nc1ccn(-c2ccccc2)n1	Shiga inhibitor 52, CHX counter 31, Pf growth 96h inconclusive
O=C(Nc1ccc(SC(F)F)cc1)C1CC(=O)N(Cc2ccccc2)C1 (centres undefined)	Shiga inhibitor 26.4, CHX counter 15.2, Pf growth 96h inconclusive, Pf growth 48h inconclusive
CC(Sc1nncs1)C(=O)Nc1ccc2c(c1)OCCO2 (centres undefined)	none (no result: Shiga inhibitor, CHX counter)
CCCCCCCCCCCn1nnnc1N	none (no result: Shiga inhibitor, CHX counter, Pf growth 96h, Pf growth 48h)
